For 19 molecules, outcome and AC50 results are on record in PubChem BioAssay (EPA / NIEHS).

Where “and” joins values, the source holds several entries; their conditions need not be identical. Equal entries are not always repeated. Calls of active or inactive are those of the source. The calls were made as follows: active = hit-call score of the fitted dose curve at least 0.9, where 1 is the maximum; inactive = score below 0.9.

Assay [1] is described as follows: BSK_BT_PBMCCytotoxicity: PBMC Cytotoxicity Assessment in the BioMAP Diversity Plus: BT Assay (AID 2284225).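 Also: PBMC viability measured by Alamar Blue dye reduction fluorescence.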 The conditions noted are these: primary human B cells with PBMC. A digest of the protocol: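 75,000 cells/well; cpd 1 h → SEB + TSST-1 (20 ng/mL final each) → 90 h → Alamar Blue 6 h → fluor. 546/580 nm. DMSO = neg. control/baseline.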
Read-out in assay [2]: Secreted IgG (sIgG), gene 3500
Briefly: BSK_BT_sIgG: BioMAP Diversity Plus: BT Assay for Secreted IgG (sIgG) Biomarker Activity (AID 2284226). The settings on record: primary human B cells with PBMC. A digest of the protocol:
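Secreted IgG from a human primary B cell–PBMC co-culture was measured by ELISA 24 hours after dosing, with DMSO defining baseline activity.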

The nature of assay [3]: BSK_BT_Bcell_Proliferation: Viability Assessment in the BioMAP Diversity Plus: BT Assay for B cell Proliferation (AID 2284227). The settings on record: primary human B cells with PBMC. A digest of the protocol: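 Human B cell/PBMC co-culture; test chemical added; 72 h; TCA fix (10%), 0.1% SRB stain, A560 for total protein as a proliferation read-out; positive-direction fit vs DMSO baseline.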

Read-out in assay [4]: Interleukin 6 (IL6), IL6 (gene 3569)
Nature of the assay: BSK_BT_xIL6: BioMAP Diversity Plus: BT Assay for Interleukin 6 (IL6) Biomarker Activity (AID 2284228). The conditions noted are these: primary human B cells with PBMC. A digest of the protocol: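 Chemical added to human B cell/PBMC co-culture → 24 h → supernatant IL-6 by Luminex xMAP → fit vs DMSO baseline, upward direction.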

Read-out in assay [5]: Interleukin 17A (IL17A), IL17A (gene 3605)
Nature of the assay: BSK_BT_xIL17A: BioMAP Diversity Plus: BT Assay for Interleukin 17A (IL17A) Biomarker Activity (AID 2284229). The conditions noted are these: primary human B cells with PBMC. In a few lines: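 Chemicals were added to a human B cell and PBMC co-culture. After 24 h, secreted IL-17A was measured with Luminex xMAP. Curves were fitted in the positive direction, with DMSO wells as baseline.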

Read-out in assay [6]: Tumor necrosis factor (Homo sapiens) (UniProt P01375)
Nature of the assay: BSK_BT_xTNFa: BioMAP Diversity Plus: BT Assay for Tumor necrosis factor alpha (TNF-alpha) Biomarker Activity (AID 2284230). The settings on record: primary human B cells with PBMC. In a few lines: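 Read-out: Luminex xMAP quantitation of secreted TNF-alpha from a B cell/PBMC co-culture 24 h after compound addition. Signal analysed relative to DMSO vehicle, positive fitting direction.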

Read-out in assay [7]: Vascular cell adhesion molecule 1 (VCAM1), VCAM1 (gene 7412)
Briefly: BSK_MyoF_VCAM1: BioMAP Diversity Plus: MyoF Assay for Vascular cell adhesion molecule 1 (VCAM1) Biomarker Activity (AID 2284231). The conditions noted are these: primary human lung fibroblasts. In a few lines:
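Steps: fibroblasts from human lung exposed to compound; biomarker quantified by ELISA at 24 h; values analysed for upward change over the DMSO baseline.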

Sequence of Tumor necrosis factor (Homo sapiens) (P01375 whole entry, looked up): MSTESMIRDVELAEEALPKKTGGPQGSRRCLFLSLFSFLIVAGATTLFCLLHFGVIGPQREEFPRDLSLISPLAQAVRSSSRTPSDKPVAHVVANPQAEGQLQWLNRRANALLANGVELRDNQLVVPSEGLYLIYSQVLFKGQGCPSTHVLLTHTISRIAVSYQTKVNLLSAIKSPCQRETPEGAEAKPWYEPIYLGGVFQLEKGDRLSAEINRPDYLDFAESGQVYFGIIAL

For `OCC(F)(F)C(F)(F)C(F)(F)C(F)(F)C(F)(F)C(F)F`, the result in assay [1], in assay [2], in assay [3], in assay [4], in assay [5] and in assay [6] was inactive. Moreover, the outcome in assay [7] was inactive.
For `CCN(CC)c1ccc2c(C)cc(=O)oc2c1`, the result in assay [1], in assay [3], in assay [5], in assay [6] and in assay [7] was inactive. Besides, the half-maximal activity concentration (AC50) in assay [2] is 28.3 µM (active); in assay [4], 10.9 µM (active).
As to `O=C(O)C(F)(F)C(F)(F)C(F)(F)C(F)(F)C(F)(F)C(F)(F)C(F)(F)C(F)(F)Cl`, the half-maximal activity concentration (AC50) is 20.5 µM (active) and 22.2 µM (active) in assay [1]; 8.64 µM (active) and 37.3 µM (active) in assay [3]; 43.5 µM (active) and 23.5 µM (active) in assay [7]. For the same molecule, the outcome in assay [2], in assay [4], in assay [5] and in assay [6] was inactive.
Consider `Nc1ccc([N+](=O)[O-])cc1O`, for which the outcome in assay [1], in assay [2], in assay [3], in assay [4], in assay [5] and in assay [6] was inactive. Moreover, in assay [7], the outcome was inactive.
For the molecule `OCC(F)(F)C(F)(F)C(F)(F)F`, the outcome in assay [1], in assay [2], in assay [3], in assay [4], in assay [5] and in assay [6] was inactive. Further, the result in assay [7] was inactive.
For the molecule `C=CC(F)(F)C(F)(F)C(F)(F)C(F)(F)C(F)(F)C(F)(F)C(F)(F)C(F)(F)C=C`, the result in assay [1], in assay [2], in assay [3], in assay [4], in assay [5] and in assay [6] was inactive. For the same molecule, the outcome in assay [7] was inactive.
For the molecule `O[Si](c1ccccc1)(c1ccccc1)c1ccccc1`, the outcome in assay [1], in assay [4] and in assay [7] was inactive. The AC50 in assay [2] is 14.1 µM (active); in assay [3], 27.3 µM (active); in assay [5], 28.9 µM (active); in assay [6] it was 38.2 µM (active).
Consider `C=CC(=O)OCC(F)(F)C(F)(F)C(F)(F)C(F)(F)COC(=O)C=C`, for which the AC50 in assay [1] was 11.3 µM (active) and 11.2 µM (active); in assay [2], 10.5 µM (active) and 7.38 µM (active); in assay [3], 13.7 µM (active) and 12 µM (active); in assay [4] it was 12.3 µM (active) and 10.4 µM (active); in assay [5] it was 7.14 µM (active) and 8.58 µM (active); in assay [6], 9.76 µM (active) and 9.35 µM (active). Also, in assay [7], the AC50 is 9.29 µM (active) and 10.5 µM (active).
For `FC(F)(F)C(F)(F)C(F)(F)C(F)(F)C(F)(F)C(F)(F)CC1CO1` (stereo not drawn), the outcome in assay [1], in assay [2], in assay [3], in assay [4], in assay [5] and in assay [6] was inactive. In addition, the outcome in assay [7] was inactive.
With `OCCCC(F)(F)C(F)(F)C(F)(F)C(F)(F)C(F)(F)C(F)(F)C(F)(F)F`, the half-maximal activity concentration (AC50) in assay [1] is 20.4 µM (active) and 20.1 µM (active); in assay [2], 18.3 µM (active) and 48.6 µM (active); in assay [3], 23.6 µM (active) and 20.6 µM (active); in assay [4], 21 µM (active) and 25.9 µM (active); in assay [5], 18.8 µM (active) and 36.4 µM (active); in assay [6], 20.2 µM (active) and 23 µM (active). Besides, the AC50 in assay [7] is 51.2 µM (active) and 50.4 µM (active).
Turning to `O=C(O)C(F)(F)C(F)(F)C(F)(F)C(F)(F)C(F)(F)C(F)(F)C(F)(F)C(F)(F)C(F)(F)C(F)(F)C(F)(F)C(F)(F)F`, the outcome in assay [1], in assay [2], in assay [3], in assay [4], in assay [5] and in assay [6] was inactive. Moreover, the outcome in assay [7] was inactive.
With `OCCCC(F)(F)C(F)(F)C(F)(F)F`, the result in assay [1], in assay [2], in assay [3], in assay [4], in assay [5] and in assay [6] was inactive. The outcome in assay [7] was inactive.
For `O=C(O)C=C(C(F)(F)F)C(F)(F)F`, the result in assay [1], in assay [4] and in assay [5] was inactive. The half-maximal activity concentration (AC50) in assay [2] was 46 µM (active) and 43.1 µM (active); in assay [3], 30 µM (active); in assay [6], 30 µM (active) and 34.9 µM (active); in assay [7], 21.8 µM (active) and 16.2 µM (active).
Turning to `FC(F)(F)C(F)(F)C(F)(F)C(F)(F)C(F)(F)C(F)(F)CCS`, the result in assay [1], in assay [2], in assay [3], in assay [4], in assay [5] and in assay [6] was inactive. Further, in assay [7], the result was inactive.
Regarding `FC(F)(I)C(F)(F)C(F)(F)C(F)(F)I`, the AC50 was 49.7 µM (active) and 47.7 µM (active) and 47.2 µM (active) in assay [1]; 45.7 µM (active) and 46.4 µM (active) and 56.3 µM (active) in assay [2]; 52.2 µM (active) and 54.9 µM (active) and 48.7 µM (active) in assay [3]; 46.3 µM (active) and 55.2 µM (active) and 45.9 µM (active) in assay [4]; 42.1 µM (active) and 50.4 µM (active) and 39.2 µM (active) in assay [5]; 48.3 µM (active) and 46.1 µM (active) and 46 µM (active) in assay [6]. Besides, the AC50 in assay [7] was 52.7 µM (active) and 45.4 µM (active) and 45.5 µM (active).
`COC(=O)CCC(F)(F)C(F)(F)C(F)(F)C(F)(F)F`: the outcome in assay [1], in assay [2], in assay [3], in assay [4], in assay [5] and in assay [6] was inactive. Further, the outcome in assay [7] was inactive.
Turning to `FC(F)(F)C(F)(F)C(F)(F)CI`, the result in assay [1], in assay [2], in assay [3], in assay [4], in assay [5] and in assay [6] was inactive. Besides, the result in assay [7] was inactive.
Take `FC(F)(F)C(F)(F)CNCC(F)(F)C(F)(F)F`: the result in assay [1], in assay [2], in assay [3], in assay [4], in assay [5] and in assay [6] was inactive. In addition, the result in assay [7] was inactive.
`FC(F)(F)C(F)(F)C(F)(F)C(F)(F)CCI`: the result in assay [1], in assay [2], in assay [3], in assay [4], in assay [5] and in assay [6] was inactive. Moreover, the outcome in assay [7] was inactive.
